Reference: PMC5540273 (PLoS ONE, 2017)

Tests used:
Settings in all cases: concentration: 1 μM, replicates: in singlicate; n = 1
NIM1 = system: T1, NIM1
T1 construct: gene MGC42105

NLK = system: NLK
OSR1 = system: T2, OSR1
T2 construct: gene OXSR1

PAK1 = system: PAK1
PAK2 = system: PAK2
PAK3 = system: PAK3
PAK4 = system: PAK4
PAK6 = system: PAK6
PAK7 = system: PAK7
PCTK1 = system: T3, PCTK1
T3 construct: gene CDK16

PCTK2 = system: T4, PCTK2
T4 construct: gene CDK17

PCTK3 = system: T5, PCTK3
T5 construct: gene CDK18

PDGFRA = system: PDGFRA
PDGFRB = system: PDGFRB
PDPK1 = system: PDPK1
PFTAIRE2 = system: PFTAIRE2
PFTK1 = system: T6, PFTK1
T6 construct: gene CDK14

PHKG1 = system: PHKG1
PHKG2 = system: PHKG2
PIK3C2B = system: PIK3C2B
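Note: KINOMEscan kinase panel screen.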

SMILES	%Inh (NIM1)	%Inh (NLK)	%Inh (OSR1)	%Inh (PAK1)	%Inh (PAK2)	%Inh (PAK3)	%Inh (PAK4)	%Inh (PAK6)	%Inh (PAK7)	%Inh (PCTK1)	%Inh (PCTK2)	%Inh (PCTK3)	%Inh (PDGFRA)	%Inh (PDGFRB)	%Inh (PDPK1)	%Inh (PFTAIRE2)	%Inh (PFTK1)	%Inh (PHKG1)	%Inh (PHKG2)	%Inh (PIK3C2B)
CC(C)c1nc(-c2ccc(F)c(NS(=O)(=O)c3c(F)cccc3F)c2)c(-c2ccnc(Nc3ccc(N4CCOCC4)nc3)n2)s1 [GSK1804250]	0%	96.3%	7%	5%	11%	36%	0%	0%	10%	94.6%	94.9%	76%	88%	99.6%	11%	11%	71%	0%	9%	17%
Cn1cc(-c2ccc3c(c2)CCN3C(=O)Cc2cc(F)cc(C(F)(F)F)c2)c2c(N)ncnc21 [GSK2635225]	20%	14%	0%	13%	0%	16%	2%	4%	16%	7%	14%	15%	93%	100%	2%	22%	22%	0%	3%	0%
NCCC(NC(=O)c1cc(Br)c(-c2ccnc3[nH]ccc23)s1)c1ccccc1.O=C(O)C(F)(F)F.O=C(O)C(F)(F)F (stereo not drawn) [GSK1307810]	7%	3%	10%	19%	56%	76%	74%	62%	86%	1%	16%	0%	25%	53%	28%	8%	0%	24%	12%	0%
Fc1cc(Cl)ccc1Nc1ccnc2cc(-c3ccc(CN4CCSCC4)o3)ccc12 [GW560106]	23%	30%	0%	8%	4%	45%	0%	0%	0%	0%	0%	8%	99.1%	100%	0%	6%	11%	1%	0%	0%
O=C(Nc1n[nH]c2nc(-c3cccc(O)c3)ccc12)C1CC1 [SB-711805]	0%	96.7%	0%	0%	18%	0%	0%	100%	4%	52%	35%	0%	52%	50%	5%	21%	4%	0%	0%	4%
COC(=O)Nc1nc2cc(Oc3ccc(NC(=O)Nc4cccc(SC)c4)cc3)ccc2[nH]1.Cl [GW697999]	32%	0%	15%	0%	0%	29%	0%	0%	0%	3%	6%	26%	99.4%	100%	0%	15%	20%	3%	34%	0%
CN(c1ccc(F)c(NC(=O)c2cccc(OC(C)(C)C#N)c2Cl)c1)c1ccc2nc(NC(=O)C3CC3)sc2n1	8%	78%	5%	5%	0%	27%	0%	0%	0%	2%	0%	0%	97.8%	100%	36%	11%	0%	7%	0%	15%
Cc1cccc(Nc2nc(NCCN)ncc2C(N)=O)c1 [GSK1292139]	29%	0%	15%	16%	48%	16%	93%	76%	98.6%	3%	0%	0%	51%	89%	0%	16%	0%	42%	63%	0%
COc1cccc(C2=C(Nc3cccc(O)c3)C(=O)NC2=O)c1 [SB-390771]	16%	15%	8%	7%	5%	32%	0%	100%	26%	15%	0%	6%	0%	20%	0%	14%	22%	0%	0%	0%
COc1ccc(C)c(Nc2ccnc(Nc3ccc(-c4cnc[nH]4)cc3)n2)c1.Cl [GW784041]	0%	13%	0%	0%	12%	20%	6%	10%	0%	0%	10%	2%	0%	76%	0%	0%	0%	0%	8%	0%
Cn1cc(-c2cnc(N)c3c(-c4ccc5c(c4)CCN5C(=O)Cc4ccccc4)csc23)cn1 [GSK2593074]	0%	17%	0%	17%	0%	13%	0%	17%	3%	0%	0%	6%	98.2%	100%	56%	0%	0%	6%	14%	13%
O=C(Nc1c(F)cccc1F)c1cc(C(=O)c2ccccc2F)c[nH]1 [GSK1326180]	0%	0%	34%	0%	0%	0%	0%	0%	0%	0%	0%	0%	0%	14%	0%	10%	20%	0%	0%	0%
Cc1nn2c(=O)cc(N3CCO[C@H](C)C3)nc2n1Cc1cccc(Cl)c1Cl [GSK2373693]	11%	78%	83%	2%	10%	36%	0%	52%	0%	7%	0%	8%	1%	65%	0%	9%	5%	0%	0%	99.4%
N#CC1(c2cccc(C(=O)Nc3cccc(Oc4ccc5nc(NC(=O)C6CC6)sc5n4)c3)c2)CC1	0%	0%	0%	3%	27%	0%	0%	15%	0%	0%	0%	1%	99.7%	100%	49%	0%	9%	0%	19%	0%
CCn1cnc2c(NCc3ccccc3)ncnc21 [SKF-96418]	17%	0%	0%	11%	42%	0%	0%	0%	0%	0%	0%	0%	0%	0%	0%	0%	0%	0%	0%	0%
